For 18 molecules, growth results are on record in PubChem BioAssay (NCI).

Test systems include HCT-15 colon; HT29 colon; SNB-75 CNS; SNB-19 CNS; U251 CNS; PC-3 prostate; UACC-62 melanoma; LOX IMVI melanoma; SK-MEL-28 melanoma.
What all share (assay): NCI-60 one-dose screen, 48 h (100 = growth as untreated, 0 = no growth, -100 = all killed)
Common to all, as to details: 10 µM unless noted

This is part of a sample that, as a whole, favours compounds with a hit. Of some 83,000 tested, about 20% had one in any assay.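 A percent growth of 40 corresponds to 60% growth inhibition; 0 means no net growth; -100 means all cells died. Active threshold: below 10.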 Unmarked numbers belong to inactive results. Active and inactive are the calls of the source.

On to `Cn1cc(-c2ccc3c(Nc4cccc(NC(=O)Nc5cccc(F)c5)c4)ncnc3c2)cn1`, for which the growth was 37.8% in the assay with HCT-15 colon; 32.8% with HT29 colon; 43.8% in the assay with SNB-75 CNS; 65% with SNB-19 CNS; 28.4% in the assay with U251 CNS; 33.6% in the assay with PC-3 prostate. The results for the growth in the assay with UACC-62 melanoma, in the assay on LOX IMVI melanoma and with SK-MEL-28 melanoma were 32.4%, 41.9% and 49.6%, respectively.
Regarding `COc1ccc(Nc2nccc(Nc3ccc4[nH]ncc4c3)n2)cc1`, the growth in the assay on HCT-15 colon is 6.21% (active); with HT29 colon it was 12.1%; in the assay on SNB-75 CNS it was 65.8%; with SNB-19 CNS, 59.7%; in the assay with U251 CNS it was 35.5%; in the assay with PC-3 prostate it was 13.5%. Moreover, the growth with UACC-62 melanoma is 38.6%; in the assay with LOX IMVI melanoma, 19%; with SK-MEL-28 melanoma it was 65.8%.
As to `CC(=O)CC(=O)c1ccccc1.[Cu+2]`, the growth in the assay on HCT-15 colon is 94.3%; in the assay on HT29 colon, 106%; in the assay on SNB-75 CNS it was 121%; in the assay on SNB-19 CNS, 96.6%; in the assay on U251 CNS, 105%; in the assay with PC-3 prostate, 96.8%. Moreover, the growth in the assay on UACC-62 melanoma is 95.8%; in the assay on LOX IMVI melanoma, 83.9%; in the assay with SK-MEL-28 melanoma, 105%.
`O=C(Oc1ccccc1)c1cc(O)c(O)c(O)c1`: the growth with HCT-15 colon was 39.8%; with HT29 colon, 85.7%; in the assay with SNB-75 CNS it was 79.5%; with SNB-19 CNS, 65.2%; with U251 CNS, 54.8%; in the assay on PC-3 prostate it was 70.4%. Besides, the growth with UACC-62 melanoma was 31.3%; with LOX IMVI melanoma, 59.3%; in the assay on SK-MEL-28 melanoma it was 89.9%.
On to `Cc1[nH]c(C2CC(c3ccc(C(F)(F)F)c(F)c3)=NN2C)c(C)c1C(=O)NCC(F)(F)F` (stereo not given), for which the growth in the assay on HCT-15 colon was 92.2%; with HT29 colon, 102%; with SNB-75 CNS, 96.9%; in the assay on SNB-19 CNS, 91.9%; with U251 CNS, 96.8%; in the assay on PC-3 prostate it was 98.1%. Further, the figures for the growth in the assay with UACC-62 melanoma, in the assay on LOX IMVI melanoma and in the assay with SK-MEL-28 melanoma were 82.3%, 93.1% and 101%, respectively.
On to `CC(=O)O[C@H]1CC[C@@]2(C)C(=CC[C@@H]3[C@@H]2CC[C@]2(C)C(Cl)=C(c4nc5ccc(Cl)cn5c4NC(C)(C)C)C[C@@H]32)C1`, for which the growth in the assay on HCT-15 colon was 100%; with HT29 colon, 102%; in the assay with SNB-75 CNS, 76.4%; in the assay with SNB-19 CNS, 85.1%; in the assay on U251 CNS, 88.5%; in the assay on PC-3 prostate, 82.9%. Besides, the growth in the assay on UACC-62 melanoma is 73.6%; with LOX IMVI melanoma it was 89.8%; in the assay with SK-MEL-28 melanoma, 94.4%.
With `c1ccc2[nH]c(-c3ccc(-c4nccc5c4[nH]c4ccccc45)cc3)nc2c1`, the growth is 38.7% in the assay on HCT-15 colon; 4.38% (active) with HT29 colon; 64.9% in the assay with SNB-75 CNS; 55.1% in the assay with SNB-19 CNS; 24.2% in the assay with U251 CNS; 85.7% with PC-3 prostate. The growth was -24% (active) with UACC-62 melanoma, 10.8% with LOX IMVI melanoma and 61.3% with SK-MEL-28 melanoma.
On to `COc1cc(C2=Nc3c(N)nc(N)nc3NC(c3cccc(Nc4ccnc5cc(C(F)(F)F)ccc45)c3)C2)cc(OC)c1OC` (stereo not given), for which the growth was 58% in the assay with HCT-15 colon; 45.5% in the assay with HT29 colon; 68.9% in the assay on SNB-75 CNS; 78.2% in the assay on SNB-19 CNS; 61% with U251 CNS; 58.5% in the assay with PC-3 prostate. The growth in the assay with UACC-62 melanoma is 87.2%; in the assay with LOX IMVI melanoma, 66%; in the assay on SK-MEL-28 melanoma, 101%.
As to `C#C[C@]1(O)CC[C@H]2[C@@H]3CC=C4c5sc(-c6ccccc6)nc5CC[C@]4(C)[C@H]3CC[C@@]21C`, the growth in the assay with HCT-15 colon was 52.3%; in the assay with HT29 colon it was 74.2%; with SNB-75 CNS, 63.6%; in the assay with SNB-19 CNS, 88%; in the assay on U251 CNS it was 69.8%; with PC-3 prostate, 65.7%. Further, the growth in the assay on UACC-62 melanoma was 91.6%; in the assay with LOX IMVI melanoma, 74.9%; with SK-MEL-28 melanoma, 61.2%.
Consider `C#CC(F)(F)[C@]1(O)CCC2C3CCC4=CC(=O)CCC4=C3[C@@H](c3ccc(N(C)C)cc3)C[C@@]21C` (stereo not given in full), for which the growth in the assay with HCT-15 colon was 90%; with HT29 colon, 87.9%; in the assay with SNB-75 CNS it was 73.9%; in the assay on SNB-19 CNS it was 98.6%; with U251 CNS, 89.3%; in the assay on PC-3 prostate it was 66%. Further, the growth in the assay with UACC-62 melanoma was 81%; in the assay with LOX IMVI melanoma, 96.2%; with SK-MEL-28 melanoma, 109%.
In the case of `COC(=O)c1ccc(-n2cc(CCCOS(=O)(=O)c3ccc(F)cc3)nn2)cc1`, the growth in the assay with HCT-15 colon is 98.1%; with HT29 colon, 101%; in the assay with SNB-75 CNS, 94.5%; in the assay with SNB-19 CNS, 93.9%; in the assay with U251 CNS, 96.7%; in the assay on PC-3 prostate, 93.4%. In addition, the growth in the assay on UACC-62 melanoma is 92.5%; in the assay with LOX IMVI melanoma, 98.4%; with SK-MEL-28 melanoma, 101%.
Regarding `O=C(/C=C/c1ccc(Cl)cc1)c1ccc(-n2cc(CN3CCN(c4cc5c(cc4F)c(=O)c(C(=O)O)cn5C4CC4)CC3)nn2)cc1`, the growth in the assay with HCT-15 colon is 95.8%; with HT29 colon it was 78.2%; in the assay with SNB-75 CNS, 91.6%; in the assay on SNB-19 CNS, 84.1%; in the assay on U251 CNS, 68.6%; in the assay with PC-3 prostate, 89%. For the same molecule, the results for the growth with UACC-62 melanoma and with SK-MEL-28 melanoma were 74.6% and 85.4%, respectively.
`COc1ccc(C2=NN(C=O)C(c3ccc(Oc4nc5c(c(=O)n(C)c(=O)n5C)n4C)c(OC)c3)C2)cc1` (stereo not given): the growth with HCT-15 colon is 88.9%; in the assay on HT29 colon it was 71.8%; with SNB-75 CNS, 94.1%; with SNB-19 CNS, 69.1%; in the assay on U251 CNS, 90.1%; with PC-3 prostate it was 78.4%. In addition, the growth was 88.5% in the assay with UACC-62 melanoma, 68.2% in the assay on LOX IMVI melanoma and 97.8% in the assay on SK-MEL-28 melanoma.
For `COc1cccc2cc(N(C)c3ncnc4ccccc34)ccc12`, the growth in the assay with HCT-15 colon was 11.1%; with HT29 colon, 2.77% (active); in the assay with SNB-75 CNS, 34.8%; in the assay with SNB-19 CNS, 31.8%; with U251 CNS, 11%; in the assay with PC-3 prostate, 5.88% (active). For the same molecule, the growth with UACC-62 melanoma is 23.4%; with LOX IMVI melanoma it was 15.5%; with SK-MEL-28 melanoma, 33.3%.
`O=C1/C(=C/c2cccc([N+](=O)[O-])c2)COc2ccc(O)c(O)c21`: the growth in the assay on HCT-15 colon is -3.34% (active); in the assay with HT29 colon, -12% (active); with SNB-75 CNS, 7.32% (active); in the assay on SNB-19 CNS, -47.3% (active); with U251 CNS, -89% (active); in the assay on PC-3 prostate it was -38.9% (active). Moreover, the growth in the assay on UACC-62 melanoma is -83.3% (active); with LOX IMVI melanoma it was -93.6% (active); with SK-MEL-28 melanoma, -48.3% (active).
On to `O=C1C(c2c(O)[nH]c3ncccc23)=Nc2ccccc21`, for which the growth in the assay on HCT-15 colon is 77.9%; in the assay on HT29 colon, 93.8%; in the assay with SNB-75 CNS, 68.1%; with SNB-19 CNS, 96.4%; in the assay with U251 CNS, 88.2%; with PC-3 prostate, 73%. Further, the growth with UACC-62 melanoma is 79.6%; with LOX IMVI melanoma, 76.3%; with SK-MEL-28 melanoma, 123%.
For `Nc1n[nH]c2cccc(C#Cc3cccc(C(=O)Nc4ccc(Cl)c(C(F)(F)F)c4)c3)c12`, the growth was 56.4% in the assay with HCT-15 colon; 26% in the assay on HT29 colon; 65.7% in the assay with SNB-75 CNS; 89.1% in the assay with SNB-19 CNS; 69% in the assay on U251 CNS; 59.6% in the assay with PC-3 prostate. The figures for the growth in the assay on UACC-62 melanoma, in the assay on LOX IMVI melanoma and with SK-MEL-28 melanoma were 22.2%, 18.1% and 24.7%, respectively.
Take `C#CCOC(=O)C(N)CSSCC(N)C(=O)O` (stereo not given): the growth in the assay with HCT-15 colon is 108%; in the assay with HT29 colon, 102%; with SNB-75 CNS, 76.1%; in the assay on SNB-19 CNS it was 103%; in the assay on U251 CNS, 105%; with PC-3 prostate, 91.6%. Besides, the values for the growth with UACC-62 melanoma and in the assay with SK-MEL-28 melanoma were 98% and 96.4%, respectively.
